The campaign covered roughly 300,000 compounds. About 37,000 (12%) were called active. Rule as the data show it: active = max response mostly above about 13% (no sharp cut-off); inactive = mostly below about 14%. The entries come from a sample that favours actives as a whole.

A short description of the assay: Cycloheximide Counterscreen for Small Molecule Inhibitors of Shiga Toxin. Also: read at 38.3 µM for the half of the compounds with a filed dose; 0% is about no effect. As to conditions: cell reporter, cycloheximide protein synthesis inhibition counterscreen; stronger effect = higher value. On the technique in general: Counterscreens check selectivity or assay interference.
For the compound `CCc1nc(C)cn1S(=O)(=O)c1cc([N+](=O)[O-])ccc1Cl`, the max response was -1.54% (inactive). With `COc1ccc(C(=O)OCC(=O)NCC2CCCO2)cc1[N+](=O)[O-]` (centres undefined), the max response was 0.371% (inactive). The figure for `Cc1cc2c(s1)c1cnn(Cc3c(F)cccc3Cl)c(=O)c1n2C` is 4.69% (inactive). The value for `COc1ccc(CCNC(=O)NS(=O)(=O)c2ccc(C)cc2)cc1OC` was -2.33% (inactive); that for `Cc1ccc(S(=O)(=O)NCC(=O)N2CCOCCOCCOCCOCC2)cc1` was -3.49% (inactive); that for `COc1ccc(C2=NS(=O)(=O)N(C)C(C(=O)NC(C)c3ccccc3)=C2)cc1` (centres undefined) was -2.97% (inactive). Regarding `Cn1nnnc1SCC(=O)Nc1nc2ccccc2s1`, the max response is 28.7% (active). With `CCOC(=O)C1=C(CN2CCCCCC2)NC(=O)NC1c1cccc([N+](=O)[O-])c1` (centres undefined), the max response is -4.55% (inactive). `CCC(=O)N(Cc1cc2cc(OC)ccc2[nH]c1=O)c1ccccc1C`: the max response was -0.76% (inactive). Turning to `Cc1ccc(-n2nc3cc(Cl)c(NC(=O)c4ccco4)cc3n2)cc1`, the max response is 45% (active).

As to `C=C(Br)Cn1c(CCCC)nc2ccccc21`, the max response was 3.99% (inactive). The figure for `Cc1ccc(SCc2c(C(=O)N/N=C/c3cccnc3)nnn2-c2nonc2N)cc1` is 2.02% (inactive). Regarding `COc1ccc(-n2nnnc2SCC(=O)Nc2ccccc2)cc1`, the max response was -4.18% (inactive). On to `O=C1CSC(=S)N1c1ccc(Cl)c(Cl)c1`, for which the max response was 3.61% (inactive).

Turning to `Cc1ccc(NC(=O)Nc2cc(-c3ccccc3)nn2C)cc1Cl`, the max response is 1.12% (inactive). The value for `COc1ccc(C(=O)Nc2cccnc2)cc1C(=O)Nc1cccnc1` was -0.996% (inactive); that for `COc1ccc(-c2cc(C(=O)NC(C(=O)O)C(C)C)c(C)o2)cc1OC` (centres undefined) was 28.2% (active). As for `COc1ccc(NC(=O)c2cn(CCC#N)nc2-c2ccc([N+](=O)[O-])cc2)cc1`, the max response was -3.78% (inactive). Regarding `CCN(CC)S(=O)(=O)c1ccc(N(C)CCc2ccc(OC)c(OC)c2)nc1`, the max response is -1.93% (inactive). The figure for `Cn1c(CCNS(=O)(=O)c2ccc(F)cc2)nnc1SCc1cccnc1` is -3.41% (inactive); for `O=C(Cc1ccc(-n2c(=O)c3sccc3n(Cc3ccc(F)cc3)c2=O)cc1)NCc1ccco1` it is -2.83% (inactive); for `COCc1c(C(=O)N/N=C(\C)c2ccncc2)nnn1-c1nonc1N` it is -0.414% (inactive). For the compound `CSc1ccccc1OCc1cc(C(=O)N2C[C@H]3CC[C@H]2C3)no1`, the max response is 45.3% (active).

In the case of `COC(=O)C1=C(C)N(C(C)c2ccccc2)C(=O)/C1=C\c1ccco1` (centres undefined), the max response is 12.5% (inactive).

As to `CCOc1cccc(-n2nnnc2-c2ccc(OC)cc2)c1`, the max response is -3.31% (inactive).

Turning to `OCCN1CCN(C(=S)c2ccc(-c3ccccc3)cc2)CC1`, the max response is -2.28% (inactive).

For `Cc1nc2ccccc2c(-c2ccccc2)c1C(=O)c1ccccc1`, the max response is -4.4% (inactive). As for `C=C(C)C1CC=C(C)/C(=N\NC(=O)CNc2ccccc2OC)C1` (centres undefined), the max response was -1.85% (inactive). `COc1cccc(NC(=O)NCc2ccc(F)cc2)c1`: the max response is 10.4% (active).

Regarding `Cc1cc(C(=O)COC(=O)c2cccs2)c(C)n1-c1c(C)n(C)n(-c2ccccc2)c1=O`, the max response was 16.4% (inactive). For `Clc1ccc(-c2nc3ccccn3c2CN2CCSCC2)cc1`, the max response is 12.2% (inactive). The figure for `Cc1cc2ccccn2c1C(=O)c1cccc(S(=O)(=O)N2CCOCC2)c1` is -0.598% (inactive); for `CCCNC(=O)CCc1c(C)nc2c(c(C)nn2-c2ccccc2)c1C` it is -1.68% (inactive); for `CCc1ccc(NC(=O)C(C)OC(=O)/C=C/c2cccc([N+](=O)[O-])c2)cc1` (centres undefined) it is 59.2% (active). For the compound `COCCCNC(=O)Cc1ccc(-n2c(C)nc3cccnc32)cc1`, the max response was -1.61% (inactive). The figure for `CC(C)CC(O)C1CCN(C(=O)CCc2nnc(-c3ccc4c(c3)OCO4)o2)CC1` (centres undefined) is 13.8% (inactive); for `Cc1ccsc1C(=O)N[C@@H](C)c1nnc2ccccn12` it is -2.38% (inactive). With `CCN(CC)S(=O)(=O)c1ccc(-c2cn3ccc(C)cc3n2)cc1`, the max response was 45.6% (active). As for `O=C(Nc1ccccc1N1CCCCC1)c1cccc(F)c1`, the max response was 3.77% (inactive). With `COc1cccc(CNC(=O)CN(C)S(=O)(=O)c2ccc3c(c2)c(=O)n(C)c(=O)n3C)c1`, the max response was -2.54% (inactive). As for `COc1cc(OC)cc(C(=O)Nc2ncc3c(n2)CC(C)(C)CC3=O)c1`, the max response is 9.17% (inactive). In the case of `COc1ccccc1-c1nnc(NC(=O)c2cccc(N3C(=O)CCC3=O)c2)o1`, the max response was -0.976% (inactive). `CC(=O)NC1=NN(C(C)=O)C(C)(c2ccc(Cl)s2)S1` (centres undefined): the max response was -1.1% (inactive).

Regarding `Cc1cc(NC(=O)CN2CCC(O)(c3cccc(F)c3)CC2)no1`, the max response is 4.43% (inactive).

For `O=C1CS(=O)CN1c1ccc(Oc2ccccc2)cc1` (centres undefined), the max response was -1.61% (inactive). Take `O=C(COC(=O)CNC(=O)c1ccco1)Nc1ccc(F)cc1`: the max response was -3.97% (inactive). As to `CCOC(=O)c1sc(NC(=O)CSc2nc(O)c(Cc3ccccc3)c(=O)[nH]2)nc1C`, the max response is 39.7% (active). Turning to `O=S(=O)(c1cccc(Cn2nnc(-c3ccc(F)cc3)n2)c1)N1CCOCC1`, the max response was -2.1% (inactive).

Take `O=C(NN=C1CCC(=NNC(=O)c2cccnc2)CC1)c1cccnc1`: the max response is 22.4% (active). Turning to `COc1ccc(C(=O)NC(=S)Nc2ccc(N3CCCC3)cc2)cc1OC`, the max response was -0.974% (inactive). In the case of `Cc1ccc(C)c(S(=O)(=O)Nc2cc(C)on2)c1`, the max response is -1.71% (inactive). Consider `O=C(NCCSCc1ccccc1)c1ccc(Cl)c(S(=O)(=O)N2CCOCC2)c1`, for which the max response was -2.82% (inactive). Turning to `Cc1c(NC(=O)c2cc(-c3ccc(Br)cc3)on2)c(=O)n(-c2ccccc2)n1C`, the max response is -1.9% (inactive).

As to `COc1cc(CNCc2ccc(OC)c3ccccc23)cc(OC)c1OC`, the max response was -1.1% (inactive).

Consider `CSCCC(NC(=O)COc1ccccc1)C(=O)Nc1ccc(C)cc1` (centres undefined), for which the max response was 4.05% (inactive). Regarding `O=C(Cc1ccc(F)cc1)N/N=C/c1ccc2c(c1)OCO2`, the max response was 14.7% (inactive).

Consider `CCCn1nc(C(=O)N2CCCc3ccccc32)c2ccccc2c1=O`, for which the max response was -1.1% (inactive).

Take `COc1ccc(-n2nc(C(=O)NCC(=O)N3CCN(c4ccccc4OC)CC3)c3ccccc3c2=O)c(OC)c1`: the max response was 24.9% (active). For the compound `Cc1ccccc1NC(=O)CCNS(=O)(=O)c1ccc2[nH]c(=O)oc2c1`, the max response is -2.26% (inactive). `Cc1ccc(Cn2nnc3c(=O)[nH]c(C4CCN(S(=O)(=O)/C=C/c5ccccc5)CC4)nc32)cc1`: the max response was -2.92% (inactive). The value for `COC(=O)c1sc(NC(=S)NC(=O)c2ccc(C)cc2)nc1C` was 9.32% (inactive); that for `COc1ccccc1-c1nc(SC)n[nH]1` was 23.3% (active); that for `O=C1/C(=C/c2cccs2)CCc2ccccc21` was 62.8% (active). As to `COc1ccc2c(CC(=O)N3CCc4cc(OC)c(OC)cc4C3)coc2c1`, the max response was -5.51% (inactive). The value for `Cc1nc2ccc(C(=O)N/N=C/c3ccc(O)cc3)cc2[nH]1` was 7.31% (inactive); that for `Cc1ccc(NC(=O)NC(=O)CSc2nnc(-c3ccc(OC(F)F)cc3)n2N)c(C)c1` was 11.8% (inactive); that for `Cc1nnc(C)n1/N=C/c1ccc(C(C)C)cc1` was 4.86% (inactive).

Turning to `COC(=O)CSc1nc2ccccc2c(=O)n1Cc1ccccc1`, the max response is 12.7% (inactive). As for `O=C(Cn1cnc2ccccc21)Nc1ccccc1-c1ccccc1`, the max response is -3.38% (inactive).

Turning to `Cc1ccccc1NC(=O)c1cc(S(=O)(=O)N2CCOCC2)cs1`, the max response is 1.05% (inactive). The figure for `CS(=O)(=O)N(C(=O)NC(=O)NC1CCS(=O)(=O)C1)C1CCCCC1` (centres undefined) is -1.14% (inactive); for `CCOc1cc(N2CCOCC2)c(OCC)cc1NC(=O)c1cc(C)nc2ccccc12` it is -1.57% (inactive); for `O=S(=O)(c1cccs1)N1CCc2ccccc2C1` it is -2.33% (inactive). `C=CCNC(=O)c1ccc(C)c(Br)c1`: the max response was 5.91% (inactive). As to `NC(=O)c1ccc(NC(=O)COC(=O)c2c3c(nc4ccccc24)/C(=C\c2ccc4c(c2)OCO4)CCC3)cc1`, the max response is 38.8% (active).

`O=C(c1cc(S(=O)(=O)N2CCOCC2)ccc1Cl)N1CCOCC1`: the max response is -3.17% (inactive). The value for `O=C(COc1ccc(S(=O)(=O)N2CCCCC2)cc1)NCc1ccccn1` was 0.485% (inactive). The value for `CC(=O)c1cccc(NC(=S)N2CCN(S(C)(=O)=O)CC2)c1` was 3.24% (inactive); that for `CCCCCCCN=C(C)c1ccccc1O` was -3.52% (inactive). The value for `COc1ccc(COC(=O)c2ccc(Cl)c(S(=O)(=O)N3CCOCC3)c2)cc1F` was 6.51% (inactive); that for `C=CCNc1nc(N)c(C(=C(C#N)C#N)c2ccccc2)s1` was 1.38% (inactive); that for `CNC(=O)[C@]1(C(F)(F)F)C[C@H](CCc2ccccc2)CCCO1` was 3.47% (inactive).

`Cc1cc(C)cc(Oc2nc3c(C)cccn3c(=O)c2/C=C(\C#N)C(=O)NC2CCS(=O)(=O)C2)c1` (centres undefined): the max response was -2.61% (inactive).

As to `O=C(Cc1ccccc1)NCc1ccc(F)cc1`, the max response was 42.5% (active). In the case of `OCCCN1c2ccccc2Nc2nnc(-c3ccccc3)cc21`, the max response is 36.8% (active). On to `Cc1noc(/C=C/c2ccco2)c1S(=O)(=O)N1CCC(C(=O)Nc2ccc(Cl)cn2)CC1`, for which the max response is 14.7% (inactive). For `Cc1ccc(OC(=O)c2cncc(Br)c2)c(C)c1`, the max response is -1.19% (inactive). The figure for `CCCOC(=O)c1[nH]c2c(c1C)C(=O)CC(c1cc(OC)c(OC)c(OC)c1)C2` (centres undefined) is 3.17% (inactive).

As to `COc1ccccc1C(=O)Oc1ccc(N2C(=O)CCC2=O)cc1`, the max response is -4.08% (inactive). The value for `Nc1ccc(-c2nnc(-c3ccccc3)o2)cc1` was 51.7% (active); that for `Cc1cccc(-c2noc(CCC(=O)NC3CCCC3)n2)c1` was 2.28% (inactive).

As for `Cc1nc(N2CCOCC2)c2c(C)c(C(=O)Nc3ccc(C(F)(F)F)cc3)sc2n1`, the max response is -1.52% (inactive). In the case of `O=c1[nH]c2ccccc2n2c(-c3ccccc3)nnc12`, the max response was -2.01% (inactive). For the compound `O=C(O)c1ccc2c(c1)C(=O)N(c1ccc(/C=C/C(=O)c3ccccc3)cc1)C2=O`, the max response was 46.6% (active).
